GC-B act – GC-B (human) receptor activation; P20594; HEK293-GC-B cells, CNP EC30, cGMP TR-FRET; 0% at EC30 CNP, 100% saturating CNP; activation, % at 10 µM; 370,000 tested, 0.11% active;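 active means activation at 10 µM reaching about 35% in either raw or pattern-adjusted values, limit read from the data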
GC-A act – GC-A (human) enzyme activation; activation, % at 10 µM; P16066; AID 1671463; HEK293 GC-A cells, cGMP TR-FRET, EC30 ANP; 0% at EC30 ANP, 100% saturating ANP; 370,000 tested, 0.14% active; in the data active means activation above about 40%
HIF act – HIF pathway transcriptional activation. U2OS HRE-luciferase reporter, luminescence; normalized: DMSO 0%, desferrioxamine 100%. activation, % at 7.5 µM (by protocol). 300,000 tested, 0.32% active. AID 1910;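 active means mean activation of at least 10% of the iron chelator positive control signal, with at least half of replicates also reaching 10%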
proKLK7 act – activators of human kallikrein-7 zymogen; activation, % at 7 µM; purified proKLK7, EDANS-DABCYL substrate fluorescence; 100% is mature enzyme control, 0% vehicle; P49862; 370,000 tested, 0.9% active;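 active means activation above the mean of all tested compounds plus 3 SD, computed per campaign excluding outliers beyond control limits, cut at about 13% in these data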
Target sequence (P49862 whole entry, looked up): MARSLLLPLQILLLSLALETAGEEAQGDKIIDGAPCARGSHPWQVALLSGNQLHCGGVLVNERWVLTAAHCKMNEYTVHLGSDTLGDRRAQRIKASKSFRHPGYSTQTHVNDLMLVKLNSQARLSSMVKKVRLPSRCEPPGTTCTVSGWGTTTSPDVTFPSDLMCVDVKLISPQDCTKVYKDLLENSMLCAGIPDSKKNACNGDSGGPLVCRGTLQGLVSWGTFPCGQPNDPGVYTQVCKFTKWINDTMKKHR
KLK7 act conf – proKLK7 activation, confirmation. shares compounds with proKLK7 act. AID 686949. activation, % at 7 µM. 3,200 tested, 68% active. purified proKLK7, EDANS-DABCYL substrate fluorescence; scaled: vehicle 0, mature enzyme 100;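 active means activation, as change over the incubation, above the mean of all tested compounds plus 3 SD, cut at about 13% in these data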
EDANS interfere – counter-screen for kallikrein-7 activators: EDANS-DABCYL optical interference; EDANS-DABCYL substrate fluorescence interference, no enzyme, 4 h; solvent 0%, active enzyme control 100%; activation, % at 7 µM; AID 686952; 3,200 tested, 80% active; shares compounds with proKLK7 act;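 active means activation above the all-compound mean plus 3 SD, ignoring values outside control-based bounds, cut at about 4.8% in these data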;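 further: value is the 4 h activation minus the activation read at time zero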
EDANS interf – optically interferes with EDANS-DABCYL fluorescence, kallikrein-7 activator counter-screen. shares compounds with proKLK7 act. EDANS-DABCYL peptide fluorescence interference, no enzyme. EC50, µM. 250 tested, 20% active;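 active means compounds that raise the fluorescence signal in this interference counterscreen, with EC50 at or below 10 µM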;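 further: intact quenched peptide substrate alone read at 355 nm excitation and 520 nm emission; signal is fluorescence gain from T0 to T4 after four hours at room temperature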
A number is an active result; - = inactive; . = not tested or not shown. Rows were chosen to be rich in hits. Some 1.3% of all compounds tested hit in one or more screens of this group.

SMILES	GC-B act	GC-A act	HIF act	proKLK7 act	KLK7 act conf	EDANS interfere	others
Cc1coc2c1c(C)cc1oc(=O)c(CC(=O)NCC(=O)NCC(=O)O)c(C)c12	-	-	-	-	.	.
CC(C)Oc1ccc(CNC(=O)c2ccc3c(c2)N(C)CCS3)cc1	-	-	-	-	.	.
Cc1onc(-c2ccccc2Cl)c1C(=O)NC(=S)Nc1ccccc1C(N)=O	-	-	-	13	-	9.1
CN1C2=N[C@@H](c3cccc(C(F)(F)F)c3)CC(=O)N2/C(=C\c2ccccc2)[C@H]1c1ccccc1	-	-	.	.	.	.
O=C(CCn1nnc(-c2cccs2)n1)N1CCCC1	-	-	.	-	.	.
COc1ccccc1-c1coc2c(CN3C(C)CCCC3C)c(O)ccc2c1=O (stereo not given)	-	-	-	-	.	.
CC1(C)Cc2c(ccc3ccccc23)C2=C(C(=O)N3CCCC3)C(=O)C(=O)N21	-	-	-	13.2	-	-
COc1ccc(OC)c2c(N3CCN(C)CC3)cc(C(F)(F)F)nc12	-	-	-	13.2	-	15.0
CCC(=O)NC(c1cc(Cl)c2cccnc2c1O)C(C)C (stereo not given)	-	-	.	-	.	.
O=Cc1c(Sc2ccccn2)nc2ccccn2c1=O	-	-	-	-	.	.
CC[C@]12c3[nH]c4cc(-c5ccco5)ccc4c3CCN1C(=O)[C@@H](CC(=O)NCCN1CCOCC1)C[C@@H]2C(=O)N1CCN(C(=O)C2CC2)CC1	-	-	.	110.5	75.5	83.3
O=C(O)CCC(=O)NN1C(=O)c2ccccc2NC1c1ccc(F)cc1 (stereo not given)	-	-	-	17.4	37.9	30.6	EDANS interf=-
C/C(=N/NC(=O)CSc1nnc(SCc2ccc(C)cc2)s1)c1cccc(O)c1	-	-	.	-	.	.
O=C(Nc1c(-c2ccc(F)c(F)c2)nc2ncccn12)C1CC1	-	-	.	18	52	57
O=C(NCc1ccc2c(c1)OCO2)c1ccco1	-	-	-	-	.	.
COc1cccc(OC(C)CCN2CCC(C(O)(c3ccccc3)c3ccccc3)CC2)c1 (stereo not given)	-	-	.	-	.	.
CC(=O)N1[C@H](CO)[C@@H](c2ccccc2)[C@@H]1CN(C(=O)c1ccc(F)cc1)C(C)C	-	-	.	-	.	.
O=C(NCc1c(F)cccc1F)C1CCC(CNS(=O)(=O)c2cccc3cccnc23)CC1 (stereo not given)	-	-	.	-	.	.
CCOc1c2ccc(C(=O)NCc3ccco3)cc2nn1CCOC	-	-	-	18	24	29
CN1CCN(c2c(F)cc3c(=O)c(C(=O)O)cn4c3c2SCC4)CC1	-	-	-	98.0	35.1	43.0
O=C(COc1ccc2c(c1)C(=O)CC1(CCCCC1)O2)NCc1ccccc1	-	-	-	-	.	.
O=C(CN1C(=O)NC2(CCCC2)C1=O)Nc1ccccc1C(F)(F)F	-	-	-	-	.	.
COC(=O)c1nn(-c2ccc3c(c2)CCN3C(C)=O)cc1O	-	-	-	124.1	29.1	30.9
Cc1coc2c1c(C)cc1oc(=O)c(CC(=O)NCCC(=O)O)c(C)c12	-	-	-	30	64	75
CCOC(=O)N1CCN(C(=O)c2ccc3c(c2)N(Cc2ccc(F)cc2)CCS3)CC1	-	-	-	-	.	.
SMILES	GC-B act	GC-A act	HIF act	proKLK7 act	KLK7 act conf	EDANS interfere	others
COc1cc2ccc(=O)oc2c(O)c1OCC=C(C)C	-	-	-	147.9	152.3	151.1
O=C1C=C(c2ccc(F)cc2OCc2ccccc2)C[C@@H](c2ccc(Cl)cc2)C1	-	-	.	-	.	.
CC[C@]12c3[nH]c4cc(-c5ccco5)ccc4c3CCN1C(=O)[C@@H](CC(=O)NCCN1CCOCC1)C[C@@H]2C(=O)N1CCN(C(=O)c2ccco2)CC1	-	-	.	88.3	63.7	86.1
Cc1nc2ccc(NC(=O)c3cc(F)cc(F)c3)cc2c(=O)[nH]1	-	-	.	-	.	.
COc1ccc(OC)c(C(C)NC(=O)C23CC4CC(CC(C4)C2)C3)c1 (stereo not given)	-	-	-	-	.	.
O=C(COc1ccc(Cl)cc1Cl)NCc1ccco1	-	-	-	-	.	.
CC(C)(C)C(=O)NC1CCCCN(Cc2cccc(Cl)c2)C1=O (stereo not given)	-	-	.	-	.	.
Cc1ccc(CNC(=O)OC2CC3CC2[C@H]2CCCCN2C3=O)cc1 (stereo not given in full)	-	-	.	-	.	.
CCN1CCSc2ccc(C(=O)NCc3ccccc3F)cc21	-	-	-	31	50	-	EDANS interf=-
CCOC(=O)CC[C@@H]1CC[C@]2(CCCN(Cc3ccc(OC)cc3)C2)O1	-	-	.	-	.	.
CC1(C)CC(=O)C2=C(C1)N(CCN1CCOCC1)C1=C(C(=O)CC(C)(C)C1)C2c1ccc(Cl)cc1	-	-	-	-	.	.
O=C(O)c1cc2c(cn1)[nH]c1ccccc12	-	-	-	-	.	.
S=c1[nH]nc(-c2cc(-c3ccccc3)n[nH]2)n1N=Cc1cccc(OCc2ccccc2)c1	-	-	.	-	.	.
CCOC(=O)N1CCC(NC(=O)c2ccc3c(c2)N(C)CCS3)CC1	-	-	.	50.7	66.3	72.6
COC(=O)c1ccc2nc(-c3ccc(OC)c(OC)c3)c(Cc3ccc(C)cc3)n2c1	-	-	.	-	.	.
Cc1ccc2ccc(C(Nc3ccccn3)c3ccccc3)c(O)c2n1 (stereo not given)	-	-	-	-	.	.
O=C(COc1ccc(Cl)cc1)Nc1c(-c2cccs2)nc2ccccn12	-	-	-	12.7	-	-
CC1CCN(c2nc3c(c(=O)[nH]c(=O)n3C)n2Cc2ccccc2)CC1	-	-	-	-	.	.
CC(=O)Nc1cc2c3c(cccc3c1)-c1ccccc1-2	-	-	.	89	28	-	EDANS interf=9.9
CCCC1(C)Nc2ccccc2-c2nc3ccccc3n21 (stereo not given)	-	-	-	63	-	7.1
C[C@]12c3[nH]c4ccc(Cl)cc4c3CCN1C(=O)[C@@H](CC(=O)NCCc1ccccn1)C[C@@H]2C(=O)N1CCOCC1	-	-	.	-	.	.
CC(C)c1ccc(NC(=S)Nc2ccc3[nH]c(=O)[nH]c3c2)cc1	-	-	-	-	.	.
CC(=O)c1ccc(Sc2ccccc2N)c([N+](=O)[O-])c1	-	-	-	15.5	-	-
COc1cc2cc(Oc3ccc4ccc(=O)oc4c3)c(=O)oc2cc1OC1OC(COC(=O)CC(C)(O)CC(=O)O)C(O)C(O)C1O (stereo not given)	-	-	-	21	34	31
CC1(C)CC(=O)C2=C(C1)OC(N)=C(C#N)C2c1ccccc1 (stereo not given)	-	-	-	-	.	.
COc1ccc(Cn2ccc3ccc(-c4ccc5ccn(Cc6ccccc6)c5c4)cc32)cc1	-	-	.	-	.	.
CN1CCSc2ccc(C(=O)NCc3ccccc3F)cc21	-	-	-	29	31	13	EDANS interf=-

Screens deposited in PubChem by several laboratories.
